Screening results (PubChem)
This is a sample that favours compounds with a hit; in the whole collection about 0.24% have one here.
Bcl-W Bim block – inhibitors of Bim-Bcl-W interaction, human. bead-based flow cytometry, Bim peptide-Bcl-W binding. Q92843. actives 0.02% (n = 190,000). inhibition, % at 10 µM;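 further: 0% = bound tracer without compound and 100% = peptide blocker; higher means less fluorescent Bim peptide bound to Bcl-W beads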
Target sequence (Q92843 whole entry, looked up): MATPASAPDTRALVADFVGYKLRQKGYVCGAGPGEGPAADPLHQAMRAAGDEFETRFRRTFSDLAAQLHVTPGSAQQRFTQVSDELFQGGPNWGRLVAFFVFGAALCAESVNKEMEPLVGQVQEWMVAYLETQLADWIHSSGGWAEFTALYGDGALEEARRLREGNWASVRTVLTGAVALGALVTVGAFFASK
PKD1 kinase inh – inhibitors of human PKD1 kinase; actives 0.056% (n = 200,000); PKD1 kinase fluorescence polarization assay; Q15139; inhibition, % (concentration not given with the values); AID 797; in the data active means inhibition above about 50%
Bcl-XL Bim block – inhibitors of Bim-Bcl-XL interaction, human. Q07817. Bim peptide-Bcl-XL binding, bead flow cytometry, fluorescence. inhibition, % at 10 µM. actives 0.04% (n = 190,000). AID 1007
Bfl-1 Bim block – inhibitors of Bim-Bfl-1 interaction, human. inhibition, % at 10 µM. Bead-based flow cytometry, Bim-Bfl-1 binding inhibition. Q16548. actives 0.12% (n = 190,000);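 further: 0% = wells without compound plus tracer and 100% = blocker peptide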
Bcl-2 Bim block – human Bim-Bcl-2 interaction inhibition; inhibition, % at 10 µM; Bead-based flow cytometry, Bim peptide-Bcl-2 binding; AID 950; P10415; actives 0.06% (n = 190,000); in the data active means inhibition above about 40%;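 further: 0% = no compound wells with probe peptide and 100% = reference peptide inhibitor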
Bcl-B Bim block – inhibitors of Bim-Bcl-B interaction, human; Q9HD36; bead-based flow cytometry, Bim peptide-Bcl-B binding; inhibition, % at 10 µM; actives 0.073% (n = 190,000);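 further: 0% = tracer peptide without compound and 100% = reference inhibitor peptide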
Target sequence (Q9HD36 whole entry, looked up): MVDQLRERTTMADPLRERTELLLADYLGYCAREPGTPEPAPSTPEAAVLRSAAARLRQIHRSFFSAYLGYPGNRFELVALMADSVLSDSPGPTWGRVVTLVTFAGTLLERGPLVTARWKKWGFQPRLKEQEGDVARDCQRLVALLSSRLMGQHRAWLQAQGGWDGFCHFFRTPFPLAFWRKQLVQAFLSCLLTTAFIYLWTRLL
Starred values were filed as active, the others as inactive; · = not tested or not shown. Unless noted, no stated cut-off is given here; in the data, active means inhibition above about 40%.

SMILES	Bcl-W Bim block	PKD1 kinase inh	Bcl-XL Bim block	Bfl-1 Bim block	Bcl-2 Bim block	Bcl-B Bim block
CCOC(=O)CC(=O)NC1(Cc2ccc(O)cc2)CCCCC1	2	-1	-1	-4	-1	-1
C=CSc1sc(Cl)c(N2CCOCC2)c1[N+](=O)[O-]	-1	3	-3	-3	-3	-6
Clc1ccc(CNCc2cccs2)cc1Cl	0	0	-4	2	0	-1
Cc1ccc(NC(=O)NCc2ccccn2)cc1	0	-5	0	-3	0	-1
O=C(c1cccc(C(F)(F)F)c1)c1c[nH]c(C(=O)NCCCN2CCOCC2)c1	2	-3	1	-4	-1	-1
CCOC(=O)C1(C/C(C)=N/NC(N)=O)CC(C)(C)OC1=O (centres undefined)	0	1	-3	2	0	-5
COc1ccc(CCNC(=O)c2cc(-c3ccccn3)nc3c(Cl)cccc23)cc1OC	16	6	56*	1	41*	53*
COC(=O)c1ccccc1N/C=C1\CCc2c(c(C)nn2-c2ccccn2)C1=O	37	21	7	50*	20	6
Cc1ccc(SCc2c(-c3ccccc3)nn(C)c2Cl)cc1	1	3	4	0	3	2
Cc1cccc2c(SCC(=O)NCC3CCCO3)nc(-c3ccc(F)cc3)nc12 (centres undefined)	1	-12	0	-7	-1	-4
O=C(COC(=O)CCCN=C1NS(=O)(=O)c2ccccc21)NC(=O)NC1CCCC1	72*	-6	105*	36	97*	105*
Cc1cc(N/C(=N/S(=O)(=O)c2cc(F)ccc2F)c2ccccc2)n(-c2ccccc2)n1	18	0	16	19	50*	66*
Cn1cc(C(=O)NCN2CCCCC2)c2ccccc21	0	-3	-1	0	4	0
CCOc1c(Cl)cc(/C=N/NC(N)=S)cc1OC	0	-3	-1	2	3	-6
CCN1/C(=C\c2ccc3cc(C)ccc3[n+]2CC)Sc2cc(C)c(C)cc21	16	-23	21	29	23	-66
CCOC(=O)CCCNC(=O)c1cncc(O)c1	11	-1	15	46*	72*	68*
CCN(CC)c1ccc(NC(=O)c2cnccn2)cc1S(=O)(=O)Nc1ccc(OC)cc1	0	4	-5	-1	2	0
COc1ccc(-c2nnc(SCC(=O)NCc3ccco3)n2C)cc1	4	-3	0	-9	-7	-7
CC(=O)c1ccc(NC(=O)CSc2nnc(Cn3c(=O)sc4ccccc43)n2C)cc1	-5	-8	-5	-7	-6	-11
Cc1nc2ncccn2c1-c1csc(Nc2ccccc2)n1	24	8	44*	-1	5	20
CCN1/C(=C/c2ccc3cc(C)cc(C)c3[n+]2CC)Sc2cc(C)ccc21	15	-24	29	45*	37	-59
Cc1nc2ccccc2n1C1CCN(CC(=O)NCc2ccc(F)cc2)CC1	1	-8	1	30	59*	64*
Cc1ccc(-n2[nH]c(C)c(/C=N/Nc3ccc([N+](=O)[O-])cc3[N+](=O)[O-])c2=O)cc1C	30	7	43*	42*	25	42*
Cc1cc(C)cc(Nc2cc(=O)n(C3CCCCC3)c(=O)[nH]2)c1	-1	1	-1	0	-5	0
CCOC(=O)C(C(=O)OCC)c1cc(Br)c2noc3c2c1C(=O)c1ccccc1-3	43*	-8	29	43*	39	10
SMILES	Bcl-W Bim block	PKD1 kinase inh	Bcl-XL Bim block	Bfl-1 Bim block	Bcl-2 Bim block	Bcl-B Bim block
Cc1ccc(/C=N/NC(=O)CSc2nnc(-c3ccccc3)n2-c2ccc(Cl)cc2)o1	-3	-2	-2	1	-1	-42
COc1cc(N=c2ssnc2Cl)c(OC)cc1Cl	8	-8	10	31	3	-13
Cc1ccc(NC(=O)CSc2nc3ccccc3c(=O)n2CCCN2CCCCC2)cc1Cl	29	-4	26	25	62*	71*
O=c1c(Cc2ccccc2)c(O)ccn1Cc1ccc2c(c1)OCO2	0	9	-2	-3	-1	-3
CN(C)S(=O)(=O)c1cccc(C(=O)OCC(=O)c2ccc3c(c2)NC(=O)CO3)c1	23	-3	8	20	26	43*
COc1ccc(COC(=O)NNC(=O)c2ccccc2Cl)cc1	25	-2	18	66*	83*	83*
Cc1cccc(-c2cnn(-c3cccc([N+](=O)[O-])c3)c2N)c1	0	2	0	-4	-1	-4
Cc1cccn2c(=O)c3cc(C(N)=S)c(=N)n(CCCN4CCOCC4)c3nc12	16	-8	9	50*	7	48*
O=C(NCCCO)Nc1ccc2nc(-c3ccco3)c(-c3ccco3)nc2c1	46*	2	29	65*	46*	28
Cc1cc(C)nc(SCc2cc(=O)c(OC(=O)c3ccc(Cl)c([N+](=O)[O-])c3)co2)n1	36	-5	52*	0	13	18
Cc1ccc(CNC(=O)CCCC(=O)Nc2cc(C)on2)cc1	-4	-3	-4	-7	-3	-8
COc1cccc2c1C(=O)c1c(O)c3c(c(O)c1C2=O)C[C@@](O)(C(=O)CO)C[C@@H]3O[C@H]1C[C@H](N)[C@H](O)[C@H](C)O1	59*	75*	57*	60*	54*	86*
Cc1ccc(S(=O)(=O)/N=C2/C=C(Sc3ncn[nH]3)C(=O)c3ccccc32)c(C)c1	29	16	5	69*	21	12
CCOC(=O)C1(CC/C(C)=N\NC(N)=O)CC(C)(C)OC1=O (centres undefined)	11	-2	18	44*	14	-49
CCOC(=O)C1CCN(C(=O)Nc2ccc3c(c2)nc(C)n3C)CC1	-1	-11	-16	-18	-11	-9
COc1ccc(C2CC(c3ccccc3)=NN2C(=O)COC(=O)c2cc(S(=O)(=O)N3CCOCC3)ccc2F)cc1 (centres undefined)	0	2	0	1	1	0
O=C(/C=C/c1ccccc1Cl)c1cccnc1	6	7	5	4	7	4
CC(=O)OCCCNc1cc(Sc2ccc(C)cc2)c2nonc2c1[N+](=O)[O-]	1	0	-3	-3	0	-10
CC(=O)Nc1ccc2c(c1)ncn2-c1ccc(C)cc1	-2	2	-3	-12	-2	-11
CN1CCN(C2=C(Cl)C(=O)C(c3cnc(N4CCCCC4)s3)=C(Cl)C2=O)CC1	30	2	26	54*	44*	58*
Cc1ccc(/C=N/NC(=O)CSc2nnc(-c3ccc(Cl)cc3)n2-c2ccccc2)o1	-2	-12	-4	0	0	48*
COc1cc2c(cc1OC)C(c1ccccc1F)OC(=O)C2 (centres undefined)	89*	-8	72*	59*	98*	97*
O=C(N/N=C/c1ccc(-c2ccccc2[N+](=O)[O-])o1)c1cncc(Br)c1	32	-9	48*	28	18	24
Cc1ccccc1-n1c(SCc2cccc(F)c2)nc2[nH]ncc2c1=O	25	8	39	44*	25	11
